mTORC1 inh: reduces mTORC1 signaling in Tsc2 and p53 null MEF cells; Tsc2-/- p53-/- MEF, phospho-rpS6 immunofluorescence/PI, 24 h; Potency, µM (titrated, usually from 38.3 µM), for the others: top-dose activity change, negative = inhibition, hits mostly inhibitors; 44,000 compounds, 0.78% hits; AID 493208;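 note: plate controls were DMSO for no effect and rapamycin for full effect; nearly all actives have a fitted effect of over 50% in size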
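Tsc2-/-, p53-/- MEFs (empty-vector stable line) in DMEM + 10% FBS were treated with compounds 24 h at 37 degree Celsius, fixed, and immunostained for phospho-rpS6 (Alexa-488) with propidium iodide counterstain. Laser-scanning cytometry gave % positive cells, normalized against 7.5 nM rapamycin and DMSO.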
p53null 39C tox: p53 null cell cytotoxicity, nonpermissive temperature | Potency, µM (titrated, usually from 46.1 µM), for inactives: at the highest dose activity, negative = cell killing, usual class: cytotoxic | AID 904 | 55,000 compounds, 0.97% hits | H1299 p53-null (neo) cells, 39C, ATPlite viability, 24 h;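 note: 0% = DMSO only and -100% = full killing by 100 µM tamoxifen; nearly all actives have a fitted effect of over 50% in size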
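ATP-luminescence viability readout (ATPlite, 20 min RT) after 24 hr compound treatment at 39C of H1299-neo or H1299-p53A138V cells; titration up to 46 uM; normalized to DMSO and 100 uM tamoxifen; Hill-fit AC50.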
PMP22 txn: modulators of PMP22 gene transcription in S16 Schwann cells. 43,000 compounds, 2% hits. Potency, µM (doses to about 57.5 µM), for inactives: at the top dose activity change, negative = inhibition, most hits filed as inhibitors. S16 Pmp22-F2sN Schwann cells, FLuc/NLuc coincidence luminescence, 24 h; active = clear falling dose curves in both reporters; inconclusive = both reporters move, but less clearly or upward; inactive = either reporter flat; the % is the NLuc reporter signal
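Reporter cells (S16 Pmp22-F2sN, 500–1,000 per well) exposed to compounds for 24 h, 37C, 5% CO2; lysis with FLuc read after 10 min, then Stop&Glo and NLuc read after 10 min.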
S16 viability: toxic to S16 Pmp22-F2sN Schwann cells; AID 1508642; 43,000 compounds, 0.48% hits; Potency, µM (series often up to 57.5 µM), without a hit: at the highest dose activity change, negative = cytotoxicity, most hits filed as cytotoxic; S16 Pmp22-F2sN Schwann cells viability, CellTiter-Glo, 24 h; note: nearly all actives have a fitted effect of over 65% in size
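Viability was measured by CellTiter-Glo luminescence (15 min, room temperature). This followed 24 h at 37 °C of compound exposure (23 nL pin transfer) in S16 Pmp22-F2sN Schwann cells, 500-1,000 per well.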
p53null 32C kill: selectivity test: cytotoxicity in p53 null cells, permissive temperature | Potency, µM (doses to about 46.1 µM), for the others: top-dose activity change, negative = cytotoxicity, actives largely listed as cytotoxic | 55,000 compounds, 0.62% hits | H1299-neo p53 null cells, ATP luminescence, 24 h, 32C;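 note: 0% = DMSO only and -100% = full killing by 100 µM tamoxifen; nearly all actives have a fitted effect of over 55% in size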
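H1299-neo, 600 cells/well; overnight 37C; cpd up to 46 uM, 24 h at 32C; ATPlite luminescence after 20 min RT; normalized to DMSO (0%) and tamoxifen 100 uM (100% kill); Hill-fit AC50.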
SKOV3 invasion: inhibitors of ovarian cancer cell adhesion and invasion in omental model; SKOV3ip1-GFP adhesion/invasion on 3D omental model, fluorescence; Potency, µM (doses to about 45.8 µM), inactives show at the highest dose activity change, negative = inhibition, most hits filed as inhibitors; 46,000 compounds, 0.1% hits; AID 1963576;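 note: plate controls were DMSO wells for no effect and tomatine positive control wells for full effect; nearly all actives have a fitted effect of over 65% in size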
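Adhesion/invasion was scored as fixed GFP-labeled SKOV3ip1 cell counts (488/509 nm), normalized to DMSO and tomatine controls. Cancer cells in serum-free medium, with four compound doses (0.36-46 umol/L), sat 2 hr at RT then 16 hr at 37 C on a 48 hr fibroblast/mesothelial/ECM culture.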
Starred values were filed as active, the others as inactive; i = inactive; ? = inconclusive; . = not tested or not shown; [ ] = dose if it differs, or a comment. In the library only some 3% were active in any assay of this set; here they are far more common. Unless noted, calls come from the whole dose curve; as a rule, active = well fitted curve in the direction sought with a large enough effect; inconclusive = small, poorly fitted or top-dose-only effect, or another doubt; inactive = no such curve, though single readings can be large; an effect the other way counts as inactive or inconclusive. Unless noted, % is set by controls: 0 for no effect and ±100 for the full control effect; potency is the fitted concentration of half-maximal effect.

SMILES	mTORC1 inh	p53null 39C tox	PMP22 txn	S16 viability	p53null 32C kill	SKOV3 invasion
COc1ccc(Nc2c3c(nc4ccc(NC(=O)/C=C/c5cccc(OC)c5OC)cc24)CCCC3)cc1OC	3.69µM*	3.16µM*	?	?	10µM*	5.01µM*
COc1ccc2c(Oc3ccc(NC(=O)c4c(C)n(CC(C)(C)O)n(-c5ccccc5)c4=O)cc3F)ccnc2c1	.	.	.	.	.	10.5%
COc1ccc(OC)c(NC(=O)c2nc(S(=O)(=O)Cc3ccc(F)cc3)ncc2Cl)c1	2.93µM*	25.1µM*	?	4.47µM*	?	6.31µM*
O=C(CC(c1ccccc1)c1cc(Br)ccc1O)NCC1(c2ccccc2)CCCC1 (centres undefined)	-13.1%	15.8µM*	.	.	?	?
CC(=O)N1CCCc2cc(S(=O)(=O)N(CCN(C)C)Cc3ccccc3)ccc21	-8.0%	10µM*	-28.2%	6.9%	-10.0%	-1.9%
COc1ccc(CNC(=O)c2nc(SC(C)C)ncc2Cl)cc1	-7.2%	-5.8%	-54.8%	-3.9%	1.9%	i
C[C@@H]1O[C@@H](O[C@H]2CC[C@@]3(C)[C@H](CC[C@@H]4[C@H]3C[C@@H](O)[C@]3(C)[C@@H](C5=CC(=O)OC5)CC[C@]43O)C2)C[C@H](O)[C@@H]1O[C@H]1C[C@H](O)[C@H](O[C@H]2C[C@H](O)[C@@H](O)[C@@H](C)O2)[C@H](C)O1 (stereo in doubt)	.	.	.	.	.	-16.0%[92.2 µM]
Cc1ccc(N(C)C(CNS(=O)(=O)c2ccccc2)c2ccccc2)cc1 (centres undefined)	-12.4%	14.1µM*	?	-5.3%	25.3%	-7.5%
C[C@H](NC(=O)[C@@H](O)c1cc(F)cc(F)c1)C(=O)N[C@@H]1C(=O)N(C)c2ccccc2-c2ccccc21	.	.	.	.	.	-0.2%
CCCCOCCOc1nc(-c2ccc(C(=O)O)c(F)c2)sc1C	.	.	.	.	.	-0.3%
CNC(=O)c1ccc(Nc2cc(Nc3ccccc3S(=O)(=O)C(C)C)c3cc[nH]c3n2)nc1	.	.	.	.	.	-1.6%
CC(=O)c1cccc(NS(=O)(=O)c2ccc3[nH]c4c(c3c2)CCCCC4)c1	?	?	?	?	31.9%	-10.6%
O=C1CC(c2ccccc2)Cc2[nH]c(=O)c(-c3nc(-c4ccc(Cl)c(Cl)c4)cs3)cc21 (centres undefined)	-1.6%	-9.6%	-7.5%	?	19.8%	-6.1%
Cc1nn(Cc2ccc(Cl)cc2Cl)c(C)c1NC(=O)CCl	.	12.6µM*	.	.	5.1%	.
O=C(Nc1nnc(SCC(=O)N2CCCc3ccccc32)s1)c1ccccc1	.	.	.	.	7.94µM*	.
COc1cccc(C2=CC(c3ccccc3F)n3ncc(C(=O)Nc4ccc(C)cc4)c3N2)c1 (centres undefined)	-16.3%	20.8%	?	?	41.4%	1.6%
O=C(Nc1nc2ccc(F)cc2s1)c1nc(S(=O)(=O)Cc2ccccc2)ncc1Cl	-8.5%	?	6.23µM*	6.31µM*	10.6%	?
CC(C)CC(=O)Nc1n[nH]c2c1CN(C(=O)C1CCN(C)CC1)C2(C)C	.	.	.	.	.	-0.9%
CC[C@H](C=C[C@@H](C)[C@H]1CC[C@H]2[C@@H]3CC=C4C[C@@H](O)CC[C@]4(C)[C@@H]3CC[C@]12C)C(C)C	.	.	.	.	.	0.7%[23.2 µM]
Cc1ccc(CNS(=O)(=O)c2ccc(-c3cnc(C4CC4)o3)cc2)cc1	1.5%	8.3%	?	-24.8%	1.5%	i
CCOc1ccccc1NC(=O)c1nc(S(=O)(=O)Cc2cccc(C)c2)ncc1Cl	?	?	1.68µM*	3.16µM*	15.2%	i
Cc1ccc2scc(N3CCCCC3C)c(=O)c2c1 (centres undefined)	2.2%	15.8µM*	-9.3%	2.8%	12.6µM*	3.5%
CCCCN(C)CCNC(=O)C1CCN(c2nc3ccc(CC)cc3s2)CC1	11.7µM*	3.16µM*	?	?	?	?
CCCSc1ncc(Cl)c(C(=O)N(Cc2ccccc2)c2ccc(OC)cc2)n1	-12.9%	48.1%	?	-20.9%	24.6%	?
COc1ccc(CNC(=O)c2ccc3nc(C(C)C)oc3c2)cc1OC	0.0%	0.6%	?	28.2µM*	-2.1%	i
SMILES	mTORC1 inh	p53null 39C tox	PMP22 txn	S16 viability	p53null 32C kill	SKOV3 invasion
COc1ccc(NC(=O)CSc2nc(-c3cccs3)cc(C(F)(F)F)n2)cc1OC	-13.9%	17.4%	4.22µM*	?	-28.0%	1.9%
Cc1ccc(C)c(N2CCN(CCCNC(=O)c3cnn(-c4ccccc4Cl)c3C3CCN(C(=O)OC(C)(C)C)CC3)CC2)c1	?	12.6µM*	?	?	29.8%	?
CCc1ccc(C2=CC(c3c(F)cccc3Cl)n3c(nc4ccccc43)N2)cc1 (centres undefined)	-0.3%	?	?	?	8.91µM*	2.1%
COc1cc(CNc2ccc(O)cc2)cc(Br)c1OCc1ccccc1F	.	.	.	.	-23.4%	.
CC(C)NC(=O)C1CCC(Cn2c(=O)c3sccc3n(CC(=O)Nc3ccccc3)c2=O)CC1 (centres undefined)	1.4%	1.3%	?	25.1µM*	-0.4%	-1.9%
CC#CCn1c(N2CCC[C@@H](N)C2)nc2c1c(=O)n(Cc1nc(C)c3ccccc3n1)c(=O)n2C	.	.	.	.	.	-23.2%
CCCCN1C(=O)C(O)(c2c(C)[nH]c3ccccc23)c2cc(Br)ccc21 (centres undefined)	?	?	?	-1.7%	-2.8%	?
COc1ccccc1NC(=O)CSc1nnc(-c2ccccc2C)o1	-1.7%	3.98µM*	1.6%	0.2%	?	2.5%
CC(=O)c1ccc(N2CCN(S(=O)(=O)c3ccc4c(c3)CC(C)N4C(=O)C3CCC3)CC2)cc1 (centres undefined)	-7.3%	-10.6%	12.8µM*	?	-6.1%	i
CN(C)c1ccc(/C=C(\C#N)c2nc3ccccc3c(=O)[nH]2)cc1	-18.4%	?	?	7.1%	0.316µM*	-9.3%
CCCS(=O)(=O)c1ncc(Cl)c(C(=O)N2CCN(c3ccc(OC)cc3)CC2)n1	?	-12.5%	5.97µM*	5.01µM*	?	i
COc1cc(C(=O)Nc2ccc3nc4n(c(=O)c3c2)CCCCC4)cc(OC)c1OC	2.0%	?	-21.4%	?	-25.8%	2.6%
CCOC(=O)c1ccccc1NC(=O)N1CCc2c(sc(C)c2CC)C1c1ccccc1 (centres undefined)	22.4%	3.9%	?	4.2%	-4.2%	-1.2%
Cc1cccc(NC(=O)Cn2c(=O)n(CCc3ccccc3)c(=O)c3ccccc32)c1	-18.6%	-32.6%	?	17.3%	1.7%	25.8%
Cc1[nH]c2ccccc2c1CCNCc1ccc(C=CC(=O)NO)cc1	.	.	.	.	.	17.4%
COC(c1ccccc1)(c1ccccc1)[C@H](Oc1nc(C)cc(C)n1)C(=O)O	.	.	.	.	.	4.6%
COc1ccc(-c2ccc(CCC(=O)O)n2-c2ccccc2C(F)(F)F)cc1	-4.3%	19.4%	?	-24.7%	-0.7%[9.22 µM]	-8.8%
